# Experimental data reported in PubChem BioAssay AID504339 (National Center for Advancing Translational Sciences (NCATS), 2011).
# Among all 390,000 compounds or so, about 17,000 (4.4%) were called active. Roughly 8% stayed inconclusive and do not appear here. Calls follow the shape of the dose curve; as a rule, active = well fitted inhibition curve with a large enough effect; inconclusive = small, poorly fitted or top-dose-only effect; inactive = no such curve, though single readings can be large or run the other way. The entries come from a sample that favours actives as a whole.
# Biological target: Lysine-specific demethylase 4A (Homo sapiens) (UniProt O75164)
# Sequence (O75164 whole entry, looked up, the tested form may be a part): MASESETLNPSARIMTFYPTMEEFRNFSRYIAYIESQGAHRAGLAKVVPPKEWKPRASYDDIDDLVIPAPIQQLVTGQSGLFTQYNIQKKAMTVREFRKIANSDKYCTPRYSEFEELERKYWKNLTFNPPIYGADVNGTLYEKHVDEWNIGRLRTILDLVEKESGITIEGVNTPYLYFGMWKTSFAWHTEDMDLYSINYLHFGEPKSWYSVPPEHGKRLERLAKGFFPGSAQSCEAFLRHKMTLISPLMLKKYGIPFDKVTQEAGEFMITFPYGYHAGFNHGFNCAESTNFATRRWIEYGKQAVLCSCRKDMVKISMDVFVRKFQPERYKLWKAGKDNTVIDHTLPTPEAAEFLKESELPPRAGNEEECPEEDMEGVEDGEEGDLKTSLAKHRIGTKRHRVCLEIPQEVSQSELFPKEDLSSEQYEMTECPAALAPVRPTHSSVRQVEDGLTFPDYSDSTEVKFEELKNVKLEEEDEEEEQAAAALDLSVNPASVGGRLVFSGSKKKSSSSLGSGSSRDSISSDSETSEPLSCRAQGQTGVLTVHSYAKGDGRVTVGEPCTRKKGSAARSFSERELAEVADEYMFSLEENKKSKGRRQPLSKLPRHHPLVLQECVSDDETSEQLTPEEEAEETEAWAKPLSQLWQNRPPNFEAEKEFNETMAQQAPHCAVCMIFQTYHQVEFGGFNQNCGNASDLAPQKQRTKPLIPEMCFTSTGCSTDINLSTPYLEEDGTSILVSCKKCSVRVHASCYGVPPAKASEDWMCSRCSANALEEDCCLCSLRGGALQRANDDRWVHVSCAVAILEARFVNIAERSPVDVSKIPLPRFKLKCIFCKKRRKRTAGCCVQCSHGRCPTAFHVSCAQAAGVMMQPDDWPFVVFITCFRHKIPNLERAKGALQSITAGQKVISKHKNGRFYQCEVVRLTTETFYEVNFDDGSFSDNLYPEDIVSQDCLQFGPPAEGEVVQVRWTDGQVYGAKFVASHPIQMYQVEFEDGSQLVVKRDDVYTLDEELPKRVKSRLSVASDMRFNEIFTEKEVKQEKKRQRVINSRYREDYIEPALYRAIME
# Test: qHTS Assay for Inhibitors of JMJD2A-Tudor Domain; also: nearly all actives have a fitted effect of over 50% in size
# Conditions: AlphaScreen JMJD2A-Tudor / H3K4me3 peptide binding; series mostly up to 114 µM; activity change, negative = inhibition: at the top concentration
# % is scaled to controls: 0 for no effect and ±100 for the full control effect; potency is read from the fitted curve at half-maximal effect.
SMILES,"activity change, negative = inhibition",Potency
Nc1ccc(S(=O)(=O)NC(=O)c2ccccc2)cc1,-2.76% (inactive),
Cc1ccc(NC(=S)Nc2ncccc2C)c(C)c1,,56.2 µM (active)
Cc1cccc(OCC(O)CN2CCN(CCN3C(=O)c4cccc5cccc(c45)C3=O)CC2)c1C (stereo not given),,39.8 µM (active)
COc1cccc(NC(=O)CSc2cc(=O)n(C)c3ccc(Cl)cc23)c1,-9.09% (inactive),
COC1C(CO)OC(n2cnc3c(=S)nc(N)[nH]c32)C1O (stereo not given),,17.8 µM (active)
COc1ccc(-c2cn3c(C)c(C(=O)Nc4cc(C)cc(C)c4)sc3n2)cc1,-14.4% (inactive),
CCOCCCn1c(SCC(=O)Nc2ccc(CC)cc2)nc2ccccc2c1=O,9.33% (inactive),
CCOc1ccc(-n2nc3ccc(NC(=O)c4ccc(OC)c(Cl)c4)cc3n2)cc1,-16.8% (inactive),
CC(C)c1ccc(OCC(=O)N(Cc2ccc(N(C)C)cc2)C2CCS(=O)(=O)C2)cc1 (stereo not given),,44.7 µM (active)
N#Cc1nc(Nc2cccc(Cl)c2)nc(NC2CCCC2)n1,-11.6% (inactive),
COc1ccc(NS(=O)(=O)c2cc3c4c(c2)CC(=O)N4CCC3)cc1Cl,-14% (inactive),
Cc1nn2c(=O)cc(COC(=O)CNC(=O)c3ccc(F)cc3)nc2s1,-14.3% (inactive),
O=C(O)C(c1ccccc1)N1C(=O)/C(=C\c2ccc(-c3cccc(Cl)c3)o2)SC1=S (stereo not given),,20 µM (active)
Cc1cccc(C(=O)Nc2ccc(S(=O)(=O)N3CCCCC3c3cccnc3)cc2)c1 (stereo not given),-14.2% (inactive),
O=S(=O)(NCCc1ccncc1)c1ccccc1,-7.32% (inactive),
CCOc1cccc(C(=O)Nc2nnc(S(=O)(=O)N(C)c3ccc(C)cc3)s2)c1,5.92% (inactive),
COc1cccc(CNC(=O)c2cc(=O)[nH]c3ccc(S(=O)(=O)N4CCCCC4)cc23)c1,0.683% (inactive),
CC1CCCN(c2cc3c(cc2F)c(=O)c(S(=O)(=O)c2cccc(Cl)c2)cn3Cc2ccccc2)C1 (stereo not given),-8.25% (inactive),
O=C(NCC1CCN(Cc2ccccc2Cl)CC1)Nc1cccc(Cl)c1,-14.1% (inactive),
COc1cccc(NC(=O)Nc2ccc3c(c2)N(C)C(=O)c2ccccc2S3)c1,-24.2% (inactive),
Cn1cnnc1SCC(=O)Nc1ccc(N2CCOCC2)cc1,-6.09% (inactive),
CCCNc1ncnc2c1c(-c1ccccc1)cn2-c1ccc(OCC)cc1,-30% (inactive),
O=C(Nc1cc(C(F)(F)F)ccc1Cl)c1nc2ccccc2nc1N1CCCCC1,-28% (inactive),
CSCCC(NC(=O)c1cc([N+](=O)[O-])cc([N+](=O)[O-])c1)c1nc2ccccc2[nH]1 (stereo not given),,inactive
COc1ccc(S(=O)(=O)NCC(=O)NC2CC2)cc1OC,-9.62% (inactive),

SMILES,"activity change, negative = inhibition",Potency
COc1ccccc1-c1cc(C(=O)N2CCCCC2)no1,-6.94% (inactive),
Cc1ccc(Cl)cc1NC(=O)CCS(=O)(=O)c1ccc(Br)s1,-32.1% (inactive),
COCCCNCC(=O)Nc1sc(C)c(C)c1C(=O)OC,,28.2 µM (active)
COc1cc(C(=O)CCc2ccc3c(c2)OCO3)cc(OC)c1OC,-1.38% (inactive),
CC1=C(C(=O)OCc2ccc(C)cc2)C(c2c(Cl)cccc2Cl)CC(=O)N1 (stereo not given),2.4% (inactive),
FC(F)(F)c1ccc(-n2cn[nH]c2=S)cc1,,8.91 µM (active)
CCOc1cccc2cc(-c3cn4c(n3)sc3cc(C)ccc34)c(=O)oc12,-17.3% (inactive),
CN(C)C(=O)c1nc2ccc(Cl)cn2c1CN1CCN(c2ncccn2)CC1,-8.97% (inactive),
COc1ccc(N2CCN(Cc3nnc(-c4ccccc4)o3)CC2)cc1,-22.4% (inactive),
CC1CCN(S(=O)(=O)c2ccc3c(c2)N(CC(=O)NCCc2ccccc2)C(=O)CO3)CC1,-19.4% (inactive),
COc1ccc(Br)cc1CNC(=O)c1cc(=O)[nH]c2ccc(S(=O)(=O)N3CCCC3)cc12,-9.79% (inactive),
CCCc1cc(-c2n[nH]c(=S)n2CC)c2ccccc2n1,,79.4 µM (active)
CC(O)CNCCOc1cccc(Oc2ccccc2)c1 (stereo not given),,3.55 µM (active)
COC(=O)C1=C(C)N(c2ccc(Br)cc2)C(=O)/C1=C\c1ccco1,,17.8 µM (active)
Cc1nc(SCC(=O)NC2CCCC2)[nH]c(=O)c1C,-10.3% (inactive),
Cc1cc(C(=O)COC(=O)C2CC2)c(C)n1-c1ccc(F)cc1,-25.6% (inactive),
O=C(Oc1ccc(-c2nc(-c3ccccn3)no2)cc1)c1ccccc1,-11% (inactive),
Cc1c(C)n2c(SCC(=O)N3CCCC3)nnc2[nH]c1=O,1.7% (inactive),
COc1cc(NC(=O)COC(=O)c2ccc([N+](=O)[O-])s2)cc(OC)c1OC,-28.9% (inactive),
COc1ccccc1N1CCN(/N=C/c2ccc(O)cc2O)CC1,-20.3% (inactive),
Cc1cc2n(n1)C(c1cc(C(C)(C)C)c(O)cc1O)Nc1ccccc1-2 (stereo not given),-26.5% (inactive),
Cc1ccc(C)c(N2CCN(C(=O)Cc3c(C(=O)O)c(C)cn3C)CC2)c1,-20.3% (inactive),
CCc1ccccc1NC(=O)Cc1ccc(NC(=O)N2CCCCc3ccccc32)cc1,-15% (inactive),
Cc1ccc2c(=O)c(C(=O)c3cccc(Cl)c3)cn(CC(=O)NCc3ccccc3)c2n1,0.962% (inactive),
CCC(=O)N1c2ccccc2CC1C(=O)N1CCN(c2ccccc2)CC1 (stereo not given),-6.62% (inactive),

SMILES,"activity change, negative = inhibition",Potency
CCOc1ccccc1CNC(=O)c1cnc2c(-c3ccc(OCC)c(OCC)c3)c(C)nn2c1C,-20% (inactive),
CNc1nc(Nc2ccc(C)c(Cl)c2)nc(N)c1[N+](=O)[O-],-13.8% [at 57.1 µM] (inactive),
CC(=O)N1CCc2cc(S(=O)(=O)NC(Cc3ccccc3)C(=O)NCc3ccc(C)cc3)ccc21 (stereo not given),-24% (inactive),
Cc1oc2ccc(O)c(CN3CCCCC3)c2c1C(=O)Nc1cccc(C(F)(F)F)c1,-33.7% (inactive),
C[C@H](NC(=O)c1ccccc1)C(=O)OCC(=O)c1c[nH]c2ccccc12,-10.7% (inactive),
CCOc1ccc(NC(=O)C2CCN(S(=O)(=O)c3cc(-c4noc(C)n4)ccc3C)CC2)cc1,-2.67% (inactive),
CC(C)(C)CN1C(=O)C(=O)NC[C@H]1Cc1cccc2ccccc12,-5.07% (inactive),
CC1CCCCN1CC(=O)N1CCCc2c1c(=O)oc1ccc(OCc3ccccc3)cc21 (stereo not given),-29.8% (inactive),
COc1cc(C(=O)Nc2ccc(OCc3cc(=O)n4ccc(C)cc4n3)cc2)cc(OC)c1OC,-2.6% (inactive),
Nn1c(SCC(=O)Nc2nccs2)nncc1=O,,28.2 µM (active)
COc1cc(/C=C2/C(=O)NN(c3cccc(Cl)c3)C2=O)cc(Br)c1O,,44.7 µM (active)
COc1cc(C)c(S(=O)(=O)N2CCOCC2)c(C)c1C,0% (inactive),
COc1cccc(OCCn2c(-c3ccc(Br)cc3)nc3ccccc3c2=O)c1,18.7% (inactive),
O=C(CN1CCOCC1)Nc1cccc([N+](=O)[O-])c1,-4.93% (inactive),
Oc1ccc2nc(Cc3ccccc3)[nH]c2c1,-15.7% (inactive),
COCCNC(=O)c1cc(-c2cccc(Cl)c2)on1,-21.2% (inactive),
Cc1nn2c(=O)cc(COC(=O)c3cccc(NC(=O)COc4ccccc4Cl)c3)nc2s1,-21.9% (inactive),
COc1ccc2sc(N(CCCN(C)C)C(=O)c3ccc(S(=O)(=O)N(C)C4CCCCC4)cc3)nc2c1,,56.2 µM (active)
c1ccc2c(CNn3cnnc3)cccc2c1,0% [at 11.4 µM] (inactive),
CCc1ccc(OCCCn2c(CCCNC(=O)C3CCCCC3)nc3ccccc32)cc1,-13.1% [at 57.1 µM] (inactive),
O=C(N/N=C/c1ccccn1)c1cccnc1,,79.4 µM (active)
O=S(=O)(NC1CC1)c1ccc(Cl)cc1,-7.53% (inactive),
Cc1cccc(N2CCN(C(=O)c3ccccc3NC(=O)C3CCCCC3C(=O)O)CC2)c1 (stereo not given),-8.22% (inactive),
CCC(=O)Nc1cccc(-c2nc3cc(C)ccc3o2)c1,2.56% (inactive),
O=C(NCCc1ccccc1)C(=O)NCC(c1ccco1)S(=O)(=O)c1ccccc1 (stereo not given),-9.42% (inactive),

SMILES,"activity change, negative = inhibition",Potency
O=C(CSc1n[nH]c(-c2ccccc2)n1)N1CCCCC1,4.87% (inactive),
COc1ccccc1C(=O)Nc1ccc(OCc2nnc3c4ccccc4c(C)nn23)cc1,-4.03% (inactive),
CCCC(=O)Nc1cc2nn(-c3ccccc3)nc2cc1C,1.96% (inactive),
O=C(Oc1ccc([N+](=O)[O-])cc1)c1ccc2ccccc2n1,,28.2 µM (active)
CC1CCCN(c2csc3ccc(F)cc3c2=O)C1 (stereo not given),-24% (inactive),
COc1ccc(N2CCN(C(=O)C3CCN(S(=O)(=O)c4ccc(C)cc4)CC3)CC2)cc1,,39.8 µM (active)
Cc1cc(C(=O)Nc2cccc(C(F)(F)F)c2)c2c(C)nn(-c3cccc(F)c3)c2n1,20.1% (inactive),
COc1ccc(/C=C2\CCc3ccccc3C2=O)c(OC)c1OC,7.75% (inactive),
COC(=O)c1c(NC(=O)C(=O)N2CCCCC2)sc2c1CC(C)(C)OC2,-1.38% (inactive),
c1ccc(CSc2nnc(-c3ccco3)c(-c3ccco3)n2)cc1,,17.8 µM (active)
COc1cc(CN(C(=O)c2ccccc2Br)c2ccccn2)cc(OC)c1OC,-2.98% (inactive),
CCOc1ccc(CNC(=O)c2cccc(Nc3nc4ccccc4n4nnnc34)c2)cc1OC,4.79% (inactive),
CNC(=O)[C@]1(C(F)(F)F)C[C@H](CCc2ccccc2)CCCO1,,inactive
Cc1ccc2oc3c(c(=O)c2c1)C(c1ccc([N+](=O)[O-])cc1)N(CCCN1CCOCC1)C3=O (stereo not given),-12.9% (inactive),
COc1ccc(Cl)cc1NC(=O)CSc1nc(-c2cccs2)cc(C(F)(F)F)n1,-8.59% (inactive),
Fc1ccc(-c2nn(-c3ccccc3Cl)c3c2cnc2ccccc23)cc1,-10.6% (inactive),
Cc1nc(-c2ccccc2)sc1C(=O)/C=C/N(C)C,,44.7 µM (active)
O=S(=O)(Nc1cccc2cccnc12)c1cccc2cccnc12,-32.2% (inactive),
O=C(NCCc1csc(-c2ccc(C(F)(F)F)cc2)n1)C(=O)Nc1ccc(F)c(Cl)c1,-12.9% (inactive),
COc1ccc(OCC(=O)Nc2nnc(-c3ccco3)s2)cc1,,79.4 µM (active)
COc1ccc(Cn2c(C(=O)O)c(CNCc3cccc(OC)c3)c3ccc(C)cc32)cc1,-27.9% (inactive),
O=C(Cn1c(-c2cccs2)cc2ccccc21)NCCc1ccc(Cl)cc1,-13.2% (inactive),
CC(=O)c1ccc(N2CCN(C(=O)CCc3ccccc3)CC2)cc1,-19.3% (inactive),
O=C(c1cccnc1)N(c1cc2sc(=O)oc2c2ccccc12)S(=O)(=O)c1ccccc1,,25.1 µM (active)
COc1ccc(OC)c(NC(=O)C2CCN(S(=O)(=O)c3ccc(C)cc3)CC2)c1,-13.8% (inactive),
